As a reminder, the % Inhibition is the drop in the measured response relative to a control, in per cent.

In all, about 13,000 compounds went through this assay and about 3,200 (25%) showed an effect of 50% or more. The list shows a part of the results.

For the experiment, the system named is P. falciparum stage V gametocytes. More on the design: BacTiter-Glo ATP luminescence viability of purified stage V gametocytes in 384-well plates, per cent inhibition versus DMSO. The conditions noted are these: 48 h, 5 µM; inhibitor.
Regarding `CCC1(CC)C(=O)N=C(N2CCCCC2)N(C)C1=O` [TCMDC-124231], the “% Inhibition” value amounted to 77.81%.

As to `Cc1cc(O)c(CN(C)Cc2ccc3c(c2)OCCO3)cc1C(C)C` [TCMDC-124884], the “% Inhibition” value is reported as 16.52%. The figure for `Fc1ccc2nc(-c3ccc(-c4ccc(CN5CCN(CCN6CCOCC6)CC5)cc4)s3)[nH]c2c1` [TCMDC-133935] is 8.438%; for `COc1ccc(CCNCCCCCNCCc2ccc(Cl)cc2)cc1OC` [TCMDC-131269] it is 103.7%.

For `COc1ccc2nc(C)cc(NN=Cc3ccc([N+](=O)[O-])o3)c2c1` [TCMDC-142036], the “% Inhibition” value is 11.78%. As to `c1cncc(CN2CCCN(c3ccc4c(c3)CCN(Cc3ccc(-c5ncc[nH]5)cc3)CC4)CC2)c1` [TCMDC-136551], the “% Inhibition” value was -8.506%. The figure for `COc1ccc(CN(C)CCCc2ccc(NC(=O)c3cccc4c(=O)c5cccc(F)c5[nH]c34)cc2)cc1OC` [TCMDC-131964] is 81.66%; for `COc1ccc2nccc([C@@H](O)CN3CCC(NCc4cc5c(Cl)cccc5[nH]4)CC3)c2c1` [TCMDC-140695] it is 48.39%.

In the case of `Cc1cccc(CNc2nc(C)cc(N[C@@H](Cc3ccccc3)C(=O)NCc3cccc(F)c3)n2)c1` [TCMDC-134887], the “% Inhibition” value is listed as 21.53%.

Regarding `CCc1ccc(C2CCN(CCCCNC(=O)c3ccc(-c4ccc(C(F)(F)F)cc4)cc3)CC2)c(OCCO)c1` [TCMDC-138761], the “% Inhibition” value is on record as 105.9%. The figure for `O=C(NCCN1Cc2ccccc2C1=O)c1ccc(Oc2ccc(C(=O)NCCN3Cc4ccccc4C3=O)cc2)cc1` [TCMDC-125669] is 22.87%; for `Cc1nc(NCc2ccccc2)cc(Nc2cc(NCc3ccccc3)nc(C)n2)n1` [TCMDC-137298] it is 0.4033%. As for `COc1ccc(-c2onc(C(F)(F)F)c2-c2cc3ccccc3o2)c(O)c1` [TCMDC-124534], the “% Inhibition” value was 7.209%. The figure for `O=C(N[C@@H](Cc1ccccc1)C(=O)NC1CCCCCC1)c1ccc(O)c(-c2ccc(Cl)c(Cl)c2)c1` [TCMDC-140845] is 40.83%. The figure for `COc1cccc(CN2CCN(C(c3ccccc3)c3ccccc3)CC2)c1O` [TCMDC-125556] is -14.13%; for `CC(C)N1CCC(N(Cc2ccc(-c3ccc(C(F)(F)F)cc3)cc2)C(=O)Cn2c(CCc3cccc(F)c3F)nc(=O)c3cccnc32)CC1` [TCMDC-136049] it is 118.8%; for `C[C@@H](N=C(Nc1ccc(C#N)cc1O)Nc1ccccc1Cl)c1ccc(Br)cc1` [TCMDC-140257] it is -91.02%.

In the case of `Cc1ccc(-c2nc(Nc3ccncc3)c3ccccc3n2)s1` [TCMDC-134482], the “% Inhibition” value is 16.52%. The figure for `CC[C@H](C)CNC(=O)c1cncc(-c2ccc(CN3CCC(N4CCCC4)CC3)cc2)c1` [TCMDC-134234] is 36.3%; for `Cc1ccc(C(NC(=O)c2ccccc2)c2ccc3cccnc3c2O)cc1` (stereo not drawn) [TCMDC-125552] it is 16.34%. The figure for `O=C(Nc1ccccc1)Nc1cccc(-c2cc(CNCCc3ccccc3)sc2-c2ccncc2)c1` [TCMDC-135632] is -27.66%. As to `O=C(NC1CCCCC1)C(c1cccs1)N(CCc1ccccc1)C(=O)c1ccco1` (stereo not drawn) [TCMDC-123798], the “% Inhibition” value is reported as -17.48%. With `Nc1ccnc2ccc(NC(=O)CCCCCc3ccccc3)cc12` [TCMDC-139070], the “% Inhibition” value is 2.045%.

Regarding `O=C(NCCN1CCOCC1)c1ccc(CNC(=O)c2ccc(O)c(-c3ccc(Cl)c(Cl)c3)c2)cc1` [TCMDC-140852], the “% Inhibition” value is 5.208%. The figure for `COc1ccc(Oc2ccc(-c3c(C)[nH]c(C)c(Cl)c3=O)cc2)cc1` [TCMDC-136134] is 78.59%. For `CC(=O)Nc1ccc(CN2CCN(C(c3ccc(F)cc3)c3ccc(F)cc3)CC2)cc1` [TCMDC-124045], the “% Inhibition” value is 16.43%. With `COc1cc(NCC(CN)Cc2ccc3c(c2)OCO3)nc2ccccc12.Cl` (stereo not drawn) [TCMDC-140387], the “% Inhibition” value came to 69.08%. Turning to `Clc1cccc(-c2nc(Nc3ccnc(-c4ccc(CN5CCOCC5)cc4)c3)c3ccccc3n2)c1` [TCMDC-138870], the “% Inhibition” value was -2.785%. Consider `CCN(CC)S(=O)(=O)n1ncc2c3c(N)nc(N)nc3ccc21` [TCMDC-137302], for which the “% Inhibition” value was -23.31%.

Regarding `COc1cc(Br)c(S(=O)(=O)n2cc(CN3CCC(N)CC3)c3cc(Cl)ccc32)cc1OC` [TCMDC-136384], the “% Inhibition” value came out at 95.22%.

For the molecule `N#Cc1ccc(-c2ccc(C(=O)NCCCCN3CC=C(c4ccc5c(c4OCC4CC4)CCCC5)CC3)cc2)cc1` [TCMDC-138756], the “% Inhibition” value is given as 42.6%. For the molecule `Cc1ccc(CNC(=O)[C@H](CCCN)Nc2nc(NCC3CCCCC3)ncc2C)cc1` [TCMDC-134754], the “% Inhibition” value was found to be 82.69%.

Take `O=C(NCCCCN1CCC(c2ccc3c(c2O)CCCC3)CC1)c1ccc(-c2ccc(Cl)cc2)cc1` [TCMDC-138661]: the “% Inhibition” value is listed as 61.25%.

On to `Cc1c(Cn2nc(Cl)c(N3CCNCC3)cc2=O)cccc1NC(=O)Nc1ccc(-c2ccccc2)cc1` [TCMDC-141699], for which the “% Inhibition” value is on record as 65.88%.

On to `COc1ccc(C(=O)COc2cccc(/C=C/C(=O)O)c2)cc1OC` [TCMDC-137318], for which the “% Inhibition” value was -6.983%.

For `CC(C)(C)c1cc(C(=O)Nc2cccnc2)cc(C(=O)Nc2cccnc2)c1` [TCMDC-125788], the “% Inhibition” value is -16.11%.

`CCOC(=O)c1c(C)noc1Nc1ccc(OC)cc1` [TCMDC-131521]: the “% Inhibition” value was -6.953%. With `COc1ccc(-c2nc(NC(=O)Cc3cccc(OC)c3)sc2C)cc1` [TCMDC-124331], the “% Inhibition” value was 95.1%. With `Cc1cc2ccc(CNCCc3ccccc3Br)cc2nc1N` [TCMDC-138094], the “% Inhibition” value is 34.17%. The figure for `c1cncc(-c2cc(N3CCCCC3)nc(-c3ccncc3)n2)c1` [TCMDC-125594] is 3.34%; for `CCN(CC)c1ccccc1CNC(=O)c1cc(Cl)c(N)cc1OC` [TCMDC-131416] it is 17.92%. In the case of `Cc1cc(N)c2cc(NC(=O)c3cccc(C(=O)Nc4ccc5nc(C)cc(N)c5c4)c3)ccc2n1` [TCMDC-139410], the “% Inhibition” value is listed as 73.19%. Take `COc1ccccc1CCNC(=O)c1cnc(N2CCN(c3ccncc3)CC2)c(Cl)c1` [TCMDC-134595]: the “% Inhibition” value is recorded as 89.83%.

Consider `CC(C)[C@H](NC(=O)c1ccc(O)c(-c2cccc(C(F)(F)F)c2)c1)C(=O)NC1CCCc2ccccc21` (stereo partly drawn) [TCMDC-140819], for which the “% Inhibition” value came out at -19.12%.

Consider `Cn1cncc1C(=O)Nc1cccc(-c2cccc(-c3nc4ccccc4[nH]3)c2)c1` [TCMDC-137054], for which the “% Inhibition” value is on record as 26.78%. On to `CC[C@H](C)CNC(=O)c1cncc(-c2ccc(CN(C)C3CCN(C)CC3)cc2)c1` [TCMDC-134233], for which the “% Inhibition” value came out at 22.49%. The figure for `COc1ccc2ncc(C#N)c(CCN3CCC(NCc4ccc5c(n4)NC(=O)CS5)CC3)c2n1` [TCMDC-135188] is -9.823%; for `Cc1nc2ccc3ccc(CNc4ccc(C(=O)N[C@@H](CCC(=O)O)C(=O)O)cc4)cc3c2c(=O)[nH]1` [TCMDC-137629] it is 7.462%; for `Cc1ccc(O)cc1Nc1ccnc2ccc(-c3cccc(CN(C)C)c3)cc12` [TCMDC-138481] it is 38.94%. The figure for `CN1CCN(Cc2ccc(-c3ccc4c(Nc5ccc(F)cc5Cl)ccnc4c3)o2)CC1` [TCMDC-138452] is 13.09%. For `COc1ccc(NC(=O)N2CCCN(CCCCCNC(=O)/C=C/c3ccc(C(F)(F)F)cc3)CC2)cc1Cl` [TCMDC-136109], the “% Inhibition” value was -28.75%. The figure for `Cc1nc2nc(N)nc(N)c2c(C)c1Cc1cccc(C(N)=O)c1` [TCMDC-137643] is 17.6%; for `Cc1nc2nc(N)nc(N)c2c(C)c1Cc1ccc(C(N)=O)cc1` [TCMDC-137641] it is 15.14%. Take `N#Cc1ccc(-c2ccc(OCC(O)CN3CCCN(Cc4cccc(O)c4Cl)CC3)cc2)cc1` (stereo not drawn) [TCMDC-141431]: the “% Inhibition” value came out at -23.75%.

Consider `CCOC(=O)c1c(SCc2cccc(F)c2F)[nH]c2ccccc2c1=O` [TCMDC-141118], for which the “% Inhibition” value is recorded as 58.44%.

Turning to `COC(=O)Nc1cc(C(F)(F)F)ccc1N1CCC(CNS(=O)(=O)c2ccc(OC)cc2)CC1` [TCMDC-134157], the “% Inhibition” value is listed as 29.26%.

Turning to `CC(C)CCNC(=O)C1Cc2c([nH]c3ccc(Br)cc23)C2(CCN(Cc3ccccc3)CC2)N1` (stereo not drawn) [TCMDC-141178], the “% Inhibition” value was 102.8%. The figure for `Cc1cc(N(C)C2CCN(C)CC2)nc(Nc2ccc(Cl)cc2)n1` [TCMDC-132418] is 22.03%. The figure for `COc1ccc2nccc([C@@H](O)CN3CCC(NCc4cc5ccccc5cn4)CC3)c2n1` [TCMDC-140714] is 12.93%; for `Cc1cc(NC(=O)NCCN2CCC(NC(=O)c3ccc(Cl)cc3)CC2)c2ccccc2n1` [TCMDC-136171] it is -56.82%; for `COc1ccc(CCNCCCCCCNCCCc2ccc(Cl)cc2)cc1OC` [TCMDC-131280] it is 105.1%. In the case of `CC(C)(C)OC(=O)c1c(NC(=O)/C=C/c2ccc(O)c(O)c2)sc2c1CCCC2` [TCMDC-131558], the “% Inhibition” value turned out to be -45.09%. Take `Cc1noc(C)c1-c1cccc(C(=O)NC2CCN(CCNC(=O)C(c3ccccc3)c3ccccc3)CC2)c1` [TCMDC-133354]: the “% Inhibition” value was determined as 85.49%. On to `CC(C)C[C@@H](CNC[C@H](CC(C)C)NC(=O)OC(C)(C)C)NC(=O)OC(C)(C)C` [TCMDC-132080], for which the “% Inhibition” value is recorded as -74.95%. The figure for `CC(C)(C)OC(=O)N(Cc1cc(-n2nnnc2C(F)(F)F)ccc1O)[C@H]1CCCN(C(=O)OC(C)(C)C)[C@H]1c1ccccc1` [TCMDC-132022] is -21.48%; for `O=C(NCC(CCCN1CCC(c2c[nH]c3ccccc23)CC1)c1ccccc1)Nc1ccc(Cl)c(Cl)c1` (stereo not drawn) [TCMDC-139507] it is -18.56%.

These data come from article PMC4552634, “A New Set of Chemical Starting Points with Plasmodium falciparum Transmission-Blocking Potential for Antimalarial Drug Discovery” (PLoS ONE, 2015).
